TDP1 block = TDP1 (human) enzyme inhibition. recombinant TDP1, AlphaScreen DNA substrate cleavage. Potency, µM (doses to about 130 µM), most hits filed as inhibitors. AID 485290. 0.28% of 350,000 active; also: nearly all actives have a fitted effect of over 40% in size
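Tdp1 1 nM final; 15 min RT w/ cpd; substrate 15 nM, 5 min; beads 10 ug/ml, 10 min; AlphaScreen read. Neg ctrl: no enzyme.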
HP1b binding inh = blocks HP1-beta chromodomain binding to methylated histone tails | P83916 | AlphaScreen HP1-beta / biotin-H3K9me3 peptide binding | AID 540317 | 0.56% of 390,000 active | Potency, µM (titrated, usually from 114 µM), most hits filed as inhibitors; also: nearly all actives have a fitted effect of over 70% in size
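HP1-beta protein (50 nM final) preincubated 30 min at room temperature with biotinylated H3(1-18)K9me3 peptide (50 nM) in PBS pH 7.4, 0.01% Tween-20, then compound added for 30 min. AlphaScreen streptavidin donor/nickel chelate acceptor beads (10 ug/mL final), 30 min dark, luminescence read.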
JMJD2A Tudor = blocks the human JMJD2A Tudor domain; 4.4% of 390,000 active; AlphaScreen JMJD2A-Tudor / H3K4me3 peptide binding; Potency, µM (top dose mostly 114 µM), usual class: inhibitors; also: nearly all actives have a fitted effect of over 50% in size
Target sequence (O75164 whole entry, looked up, the tested form may be a part): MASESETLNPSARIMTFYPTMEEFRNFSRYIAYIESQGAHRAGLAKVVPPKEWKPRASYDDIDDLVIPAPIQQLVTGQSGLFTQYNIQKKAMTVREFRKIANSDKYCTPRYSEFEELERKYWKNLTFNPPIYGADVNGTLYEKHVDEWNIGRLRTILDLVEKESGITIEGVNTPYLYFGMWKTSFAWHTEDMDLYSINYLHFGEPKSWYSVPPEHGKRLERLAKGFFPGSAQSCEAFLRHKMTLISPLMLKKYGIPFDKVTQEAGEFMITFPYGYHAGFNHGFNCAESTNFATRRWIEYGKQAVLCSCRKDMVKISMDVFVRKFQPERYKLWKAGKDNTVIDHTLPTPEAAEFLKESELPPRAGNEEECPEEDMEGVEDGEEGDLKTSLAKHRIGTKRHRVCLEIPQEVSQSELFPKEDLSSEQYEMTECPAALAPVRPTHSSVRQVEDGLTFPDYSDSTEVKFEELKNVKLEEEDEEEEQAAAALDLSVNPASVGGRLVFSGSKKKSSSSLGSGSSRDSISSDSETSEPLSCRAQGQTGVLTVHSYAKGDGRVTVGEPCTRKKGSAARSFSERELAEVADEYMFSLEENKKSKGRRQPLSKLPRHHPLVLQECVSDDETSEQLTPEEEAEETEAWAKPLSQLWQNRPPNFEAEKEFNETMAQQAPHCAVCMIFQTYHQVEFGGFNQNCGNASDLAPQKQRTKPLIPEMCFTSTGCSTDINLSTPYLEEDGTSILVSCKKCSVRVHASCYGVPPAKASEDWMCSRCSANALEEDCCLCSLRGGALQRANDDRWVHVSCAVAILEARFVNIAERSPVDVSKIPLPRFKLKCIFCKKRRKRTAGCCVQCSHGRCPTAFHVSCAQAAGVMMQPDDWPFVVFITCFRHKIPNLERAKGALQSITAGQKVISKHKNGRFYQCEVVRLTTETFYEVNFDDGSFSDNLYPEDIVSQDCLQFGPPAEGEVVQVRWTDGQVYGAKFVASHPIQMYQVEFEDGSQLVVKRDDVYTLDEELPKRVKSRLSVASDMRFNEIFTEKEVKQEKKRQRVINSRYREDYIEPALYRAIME
BAZ2B block = inhibitors of human BAZ2B bromodomain. Q9UIF8. AlphaScreen BAZ2B-H3K14Ac peptide displacement. Potency, µM (highest dose often 114 µM), most hits filed as inhibitors. 4.4% of 360,000 active. AID 504333; also: nearly all actives have a fitted effect of over 60% in size
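In this displacement format the biotinylated H3(5-23) peptide acetylated at Lys14 serves as ligand at 50 nM, with BAZ2B at 50 nM in PBS pH 7.4 containing 0.01% Tween-20. Donor and acceptor beads are 10 ug/mL final.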
Sfp inh = blocks B. subtilis Sfp PPTase activity; Q9F4F7; Biochemical Sfp PPTase activity, qHTS; Potency, µM, actives largely listed as inhibitors; 3.5% of 310,000 active; AID 1490;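 also: the enzyme is Sfp with the accession as filed and its product quenches rhodamine fluorescence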
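With Hepes-Na pH 7.6 buffer containing 10 mM MgCl2, Sfp (15 nM) modified BHQ-2-YbbR (12.5 uM) using rhodamine-CoA (5 uM). Two reads 30 minutes apart at 525/598 nm yielded each well's rate.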
G9a block = blocks human histone lysine methyltransferase G9a. Q96KQ7. G9a H3K9 monomethylation, AlphaScreen, 2 h. Potency, µM (series often up to 102 µM), most hits filed as inhibitors. 8.8% of 350,000 active. AID 504332; also: nearly all actives have a fitted effect of over 75% in size
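Enzyme 20 nM + cpd, 15 min RT; add b-H3K9 pep 500 nM / SAM 20 uM; 2 h RT; anti-H3K9me1 Ab 0.5 ug/mL + SA donor / anti-rabbit acceptor beads 20 ug/mL each, 10 min; AlphaScreen read.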
Numbers stand for hits; n = inactive; u = inconclusive; x = no result shown; [ ] = dose if it differs, or a comment. Hits are enriched below; roughly 12% of the tested compounds scored in any of these assays. Calls follow the shape of the dose curve; as a rule, active = well fitted curve in the direction sought with a large enough effect; inconclusive = small, poorly fitted or top-dose-only effect, or another doubt; inactive = no such curve, though single readings can be large; an effect the other way counts as inactive or inconclusive.

SMILES	TDP1 block	HP1b binding inh	JMJD2A Tudor	BAZ2B block	Sfp inh	G9a block
O=C(NNC(=O)c1cccnc1SCc1cccc([N+](=O)[O-])c1)c1ccc(F)cc1	n	n	n	n	n	u
CSC(SC)=C(C(C)=O)C(=O)c1ccc(C)cc1	n	n	n	n	n	u
COc1ccccc1NC1=NCC(=O)N1Cc1ccccc1	n	n	n	n	n	n[0.501 µM]
COc1cc(C(=S)N2CCOCC2)ccc1OS(=O)(=O)c1ccccc1[N+](=O)[O-]	n	u	u	n	n	12.6µM
COc1ccc(C2c3c(ncn(Cc4ccccc4)c3=N)Oc3ccc4ccccc4c32)cc1OC (configuration not stated)	n	x	u	x	x	x
O=C(NC(=S)Nc1cccc2ncccc12)c1ccco1	n	n	n	n	n	44.7µM
CC(C)(O)C(=O)NNC(=S)Nc1cccc(C(F)(F)F)c1	n	n	n	n	n	7.9µM
CC(C1CCCC(=O)C1)[N+](=O)[O-] (configuration not stated)	n	x	x	x	n	x
Cc1cc(C)cc(C(=O)NC(CC(N)=O)c2ccc(NCC3CC3)c([N+](=O)[O-])c2)c1 (configuration not stated)	x	n	n	n	n	79µM
Cc1ccc(/C(O)=C/C(=O)C(=O)NNC(=O)C(O)(c2ccccc2)c2ccccc2)cc1	n	n	u	50µM	n	n
Cc1cc(C)cc(NC2=C(c3ccccc3)C(=O)c3ccccc32)c1	n	u	13µM	13µM	x	8.9µM
O=C(CCCN1C(=O)/C(=C\c2ccccc2)SC1=S)N1CCOCC1	n	u	u	x	x	x
COc1ccc(C2c3c(ncn(CCCN4CCOCC4)c3=N)Oc3ccc4ccccc4c32)cc1OC (configuration not stated)	n	n	u	n	n	u
O=S(=O)(c1ccc(Cl)cc1)c1nc(-c2cccs2)oc1N1CCCCC1	n	u	u	14µM	x	14µM
CCCCCn1c(-c2cccc(C)c2)nc2ccccc21	n	n	n	n	x	n
CC(C)N(C(=O)Cn1c(=O)oc2ccccc21)c1ccccc1	x	n	n	n	n	x
Cn1c(=N)n(CC(O)c2ccco2)c2ccccc21 (configuration not stated)	n	n	n	n	89.1µM	n
COc1ccc(CCNCCN2CCOCC2)cc1	x	u	20µM	25µM	u	3.5µM
COc1ccc(OCC(=O)NNC(=S)NC(=O)c2ccc([N+](=O)[O-])cc2)cc1	n	n	n	n	32µM	1.1µM
CC12CCC(=O)N1C(C(=O)Nc1nc(-c3ccccc3Cl)cs1)CS2 (configuration not stated)	x	n	n	n	x	50µM
Cc1cc(C(=O)CN2C(=O)NC3(CCCc4ccccc43)C2=O)c(C)n1Cc1cccs1 (configuration not stated)	n	n	n[11.4 µM]	n	n	n
CCCCN1CC(=O)N2[C@H]3c4cc(C)ccc4OC[C@@H]3[C@H](C(=O)OCC)[C@]2(C)C1=O	n	n	n	n	x	n[0.501 µM]
COc1ccc(N2CCN(C(CNS(=O)(=O)c3ccc(OC)c(C)c3)c3ccco3)CC2)cc1 (configuration not stated)	n	u	25.1µM	25.1µM	x	7.94µM
CCOc1cccc(-c2nnc3sc(C4CCCCC4)nn23)c1	n	u	n	n	u	35µM
CCCCNC1=CC(=O)C(NCCCC)=CC1=O	x	17.8µM	39.8µM	x	x	x
SMILES	TDP1 block	HP1b binding inh	JMJD2A Tudor	BAZ2B block	Sfp inh	G9a block
CC1Sc2ccc(S(=O)(=O)CCC(=O)NC3CCCC(C)C3C)cc2NC1=O (configuration not stated)	n	n	n	n	n	n
O=C(NCCc1csc(-c2ccc(Cl)cc2)n1)c1cccs1	n	n	n	n	x	n
O=c1cc(-c2ccccc2)[nH]n1-c1ccccc1	x	n	u	x	x	x
O=[N+]([O-])c1cccc(C(=S)N2CCN(c3ccccc3)CC2)c1	n	u	n	u	32µM	8.9µM
Cc1cccc(Nc2n[nH]c(=S)s2)c1C	n	u	5.6µM	45µM	20µM	u
CC1CN(/C(=N\S(=O)(=O)c2ccccc2)c2ccccc2)CC(C)O1 (configuration not stated)	n	n	n	n	n	u
Cc1cc(N)ccc1N=Nc1c(C)n(C)n(-c2ccccc2)c1=O	n	n	u	n	n	n
CCn1c(=O)c(C(=O)NCCCc2ccccc2)c(O)c2ccccc21	56.2µM	n	n	n	n	n
COc1ccccc1CC(=O)N1CCOCC1	x	n	n	n	n	n[0.501 µM]
Cc1cc2c(Nc3ccccc3)ncnc2s1	n	n	n	n	n	u
COCCCNCc1cc(C)n(-c2cc(S(=O)(=O)N3CCOCC3)ccc2N2CCCC2)c1C	x	u	79.4µM	x	x	x
COc1cc(/C=N/N(c2ccccc2)c2ccccc2)ccc1O	x	n	31.6µM	44.7µM	n	28.2µM
Cc1ccc(C)c(NC(=O)CNC(=O)N2CC(=O)Nc3ccccc32)c1	n	n	n	n	n	n
Oc1cccc(/C=N/Nc2ccc(Cl)nn2)c1	x	n	n	n	n	n
COc1cc2c(cc1OC)CN(Cc1ccc(C)cc1)CC2	x	n	n	n	n	x
O=C(/C=C/c1ccco1)OCc1nnc(-c2ccccc2)o1	25µM	n	n	50µM	n	50µM
COc1ccc(NC(=O)c2cc3cccc(OC)c3oc2=Nc2ccc(C(=O)O)cc2)cc1OC	n	n	n	n	n	39.8µM
Cc1nn(CCc2nc(-c3ccco3)cs2)c2[nH]c(=O)cc(C(F)(F)F)c12	u	u	79µM	u	u	u
Brc1ccc(C[n+]2ccccc2)cc1	n	n	n	n	x	n[2.33 µM]
COc1ccc(/C=N/Nc2nnc(Cc3ccc(OC)c(OC)c3)c(=O)[nH]2)cc1	n	n	n	u	n	u
Nc1c(C(=O)NCc2ccco2)c2nc3ccccc3nc2n1CCc1ccccc1	n	n	n	n	50µM	u
O=C(O)c1ccc(/C=C2\SC(=Nc3ccccc3)N(c3ccccc3)C2=O)cc1	n	n	n	n	79µM	u
CO[C@@H](CCOCc1ccccc1)C[C@H]1O[C@H](C(=O)OC(C)C)C=C[C@@H]1C	n	x	x	x	n	x
O=[N+]([O-])c1ccc(/C=N/NC(=S)Nc2ccccc2C(F)(F)F)o1	n	u	n	u	n	20µM
O=C(NCCCN1CCN(c2ccc(F)cc2)CC1)c1ccc2nc(Cc3ccccc3)oc2c1	n	n	u	32µM	x	n
COc1ccc(C2C=C(c3ccc(C)c(C)c3)Nc3ncnn32)c(OC)c1OC (configuration not stated)	n	n	n	n	n	50µM
Cc1cc(N2C(=O)C(O)=C(C(=O)c3cc4ccccc4o3)C2c2ccc(Br)cc2)no1 (configuration not stated)	n	n	u	u	n	1.6µM
COc1ccccc1C1C=C(c2ccc(F)cc2)Nc2nc(-c3ccc(Cl)cc3)nn21 (configuration not stated)	x	n	u	n	x	u
O=C(CCCCCCCC(=O)NNC(=O)Nc1ccccc1)NNC(=O)Nc1ccccc1	n	n	79µM	79µM	n	n
